Read-out in assay [1]: Pyruvate Dehydrogenase Kinase 4 (PDK4), PDK4 (gene 5166)
Put plainly: LTEA_HepaRG_PDK4: Life Technologies and Expression Analysis (LTEA) Assay for Pyruvate Dehydrogenase Kinase 4 (PDK4) using HepaRG (AID 2283525). Particulars: mRNA level, 48 h; actives raise or lower the signal. The gist of the method: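 Readout is qRT-PCR of PDK4 transcript, normalized to three housekeeping genes, with bidirectional fitting against 0.5% DMSO vehicle. Differentiated HepaRG cells were treated 48 h in serum-free induction medium, duplicate wells, eight-point half-log series topping at 100 uM.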

Read-out in assay [2]: NAD(P)H dehydrogenase [quinone] 1 (NQO1), NQO1 (gene 1728)
Put plainly: LTEA_HepaRG_NQO1: Life Technologies and Expression Analysis (LTEA) Assay for NAD(P)H dehydrogenase [quinone] 1 (NQO1) using HepaRG (AID 2283526). As to conditions: mRNA level, 48 h; actives raise or lower the signal. The gist of the method: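 Transcript induction or suppression is quantified by qRT-PCR in human HepaRG liver cells dosed for 48 hours. Eight half-log concentrations topping at 100 uM are used, with 0.5% DMSO as vehicle and baseline.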

Read-out in assay [3]: succinate dehydrogenase complex iron sulfur subunit B (SDHB), SDHB (gene 6390)
Put plainly: LTEA_HepaRG_SDHB: Life Technologies and Expression Analysis (LTEA) Assay for succinate dehydrogenase complex iron sulfur subunit B (SDHB) using HepaRG (AID 2283528). Particulars: mRNA level, 48 h; actives raise or lower the signal. The gist of the method: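 Readout is SDHB transcript level by qRT-PCR, normalised to three housekeeping genes and fitted bidirectionally against 0.5% DMSO vehicle. Human HepaRG cells were treated for 48 h at up to 100 uM.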

Read-out in assay [4]: Signal transducer and activator of transcription 3 (Homo sapiens) (UniProt P40763)
Put plainly: LTEA_HepaRG_STAT3: Life Technologies and Expression Analysis (LTEA) Assay for Signal transducer and activator of transcription (STAT3) using HepaRG (AID 2283529). Particulars: mRNA level, 48 h; actives raise or lower the signal. The gist of the method: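 STAT3 transcript quantified by qRT-PCR against three housekeeping genes (ACTB, GAPDH, POLR2A), fitted both directions relative to DMSO. HepaRG cultures exposed 48 h to eight half-log concentrations, top 100 uM, 0.5% DMSO, serum-free induction medium.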

Read-out in assay [5]: solute carrier (SLCO1B1), SLCO1B1 (gene 10599)
Put plainly: LTEA_HepaRG_SLCO1B1: Life Technologies and Expression Analysis (LTEA) Assay for solute carrier (SLCO1B1) using HepaRG (AID 2283530). As to conditions: mRNA level, 48 h; actives raise or lower the signal. Put shortly:
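Human HepaRG cultures treated for 48 h with an eight-concentration half-log series topping at 100 uM; SLCO1B1 measured by qRT-PCR and fitted bidirectionally relative to DMSO.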

Read-out in assay [6]: sulfotransferase 2A1 (SULT2A1), SULT2A1 (gene 6822)
Put plainly: LTEA_HepaRG_SULT2A1: Life Technologies and Expression Analysis (LTEA) Assay for sulfotransferase 2A1 (SULT2A1) using HepaRG (AID 2283531). As to conditions: mRNA level, 48 h; actives raise or lower the signal. The gist of the method: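 Gene-expression endpoint in a human liver cell line: SULT2A1 mRNA change after 48 h chemical treatment, curves fitted in both directions relative to 0.5% DMSO vehicle. Concentrations spanned eight half-log steps from 100 uM.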

Read-out in assay [7]: Transforming Growth Factor (TGFA), TGFA (gene 7039)
Put plainly: LTEA_HepaRG_TGFA: Life Technologies and Expression Analysis (LTEA) Assay for Transforming Growth Factor (TGFA) using HepaRG (AID 2283532). Particulars: mRNA level, 48 h; actives raise or lower the signal. Put shortly:
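TGFA transcript quantified by qRT-PCR (Fluidigm arrays) against three housekeeping genes, after 48 hours chemical treatment of HepaRG cells. Top concentration 100 uM with half-log dilutions, 8 points, duplicates, 0.5% DMSO.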

Read-out in assay [8]: Transforming Growth Factor (TGFB1), TGFB1 (gene 7040)
Put plainly: LTEA_HepaRG_TGFB1: Life Technologies and Expression Analysis (LTEA) Assay for Transforming Growth Factor (TGFB1) Transporter using HepaRG (AID 2283533). Particulars: mRNA level, 48 h; actives raise or lower the signal. Put shortly: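 Eight-point concentration-response (max 100 uM, half-log) in HepaRG under serum-free induction conditions, 48 h. TGFB1 mRNA by qRT-PCR, housekeeping-normalized.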

Read-out in assay [9]: TIMP1, TIMP1 (gene 7076)
Put plainly: LTEA_HepaRG_TIMP1: Life Technologies and Expression Analysis (LTEA) Assay for TIMP1 using HepaRG (AID 2283534). As to conditions: mRNA level, 48 h; actives raise or lower the signal. Put shortly: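 TIMP1 induction or repression in HepaRG cells after 48 h chemical exposure (eight concentrations, highest 100 uM), assessed by normalized qRT-PCR with bidirectional fitting to DMSO controls.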

Read-out in assay [10]: Tumor necrosis factor receptor 1 (TNFRSF1A), TNFRSF1A (gene 7132)
Put plainly: LTEA_HepaRG_TNFRSF1A: Life Technologies and Expression Analysis (LTEA) Assay for Tumor necrosis factor receptor 1 (TNFRSF1A) using HepaRG (AID 2283535). As to conditions: mRNA level, 48 h; actives raise or lower the signal. The gist of the method:
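Assay uses 48 h chemical treatment of differentiated HepaRG monolayers, tested in duplicate at eight concentrations from 100 uM downward in 0.5% DMSO. mRNA is normalized to ACTB, GAPDH and POLR2A, with induction or suppression fitted relative to vehicle.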

Read-out in assay [11]: Thyroid Hormone Responsive (THRSP), THRSP (gene 7069)
Put plainly: LTEA_HepaRG_THRSP: Life Technologies and Expression Analysis (LTEA) Assay for Thyroid Hormone Responsive (THRSP) using HepaRG (AID 2283536). Particulars: mRNA level, 48 h; actives raise or lower the signal. Put shortly:
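THRSP transcript quantified by Fluidigm qRT-PCR against three housekeeping genes after 48 h chemical exposure of HepaRG cells in serum-free induction medium; eight-point half-log series, top 100 uM, 0.5% DMSO vehicle, duplicate wells.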

Read-out in assay [12]: Cellular tumor antigen p53 (Homo sapiens) (UniProt P04637)
Put plainly: LTEA_HepaRG_TP53: Life Technologies and Expression Analysis (LTEA) Assay for Tumor Protein P53 (TP53) using HepaRG (AID 2283537). As to conditions: mRNA level, 48 h; actives raise or lower the signal. The gist of the method: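 Read-out is TP53 transcript level by microfluidic qRT-PCR, normalised to three housekeeping genes and fitted bidirectionally against DMSO. Human HepaRG cells received compounds for 48 h, highest concentration 100 uM.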

Read-out in assay [13]: UDP glucuronosyltransferase (UGT1A1), UGT1A1 (gene 54658)
Put plainly: LTEA_HepaRG_UGT1A1: Life Technologies and Expression Analysis (LTEA) Assay for UDP glucuronosyltransferase (UGT1A1) using HepaRG (AID 2283538). As to conditions: mRNA level, 48 h; actives raise or lower the signal. Put shortly:
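Cells are plated, cultured 48 h, switched to serum-free induction medium, then dosed 48 h at eight concentrations (max 100 uM, 0.5% DMSO). RNA is isolated and UGT1A1 expression measured by qRT-PCR; changes versus DMSO are fitted in both directions.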

Read-out in assay [14]: UDP glucuronosyltransferase (UGT1A6), UGT1A6 (gene 54578)
Put plainly: LTEA_HepaRG_UGT1A6: Life Technologies and Expression Analysis (LTEA) Assay for UDP glucuronosyltransferase (UGT1A6) using HepaRG (AID 2283539). As to conditions: mRNA level, 48 h; actives raise or lower the signal. Put shortly: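 Measures mRNA change in HepaRG hepatic cells exposed 48 h to chemicals (eight-point, maximum 100 uM, 0.5% DMSO vehicle) in serum-free induction medium. Expression normalized to endogenous controls; DMSO served as negative control and baseline.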

Read-out in assay [15]: X-box binding protein 1 (XBP1), XBP1 (gene 7494)
Put plainly: LTEA_HepaRG_XBP1: Life Technologies and Expression Analysis (LTEA) Assay for X-box binding protein 1 (XBP1) using HepaRG (AID 2283540). As to conditions: mRNA level, 48 h; actives raise or lower the signal. The gist of the method: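 Eight concentrations (half-log, highest 100 uM, 0.5% DMSO) tested in duplicate on HepaRG cells over 48 h in serum-free induction medium; qRT-PCR of XBP1 normalised to ACTB, GAPDH, POLR2A.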

Assay [16] in a line: LTEA_HepaRG_LDH_cytotoxicity: Cytotoxicity Assessment in the Life Technologies and Expression Analysis (LTEA) Assay (AID 2283563; active = hit-call score of the fitted dose curve at least 0.9, where 1 is the maximum). Put shortly: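 Spent-medium LDH after 48 h chemical exposure of HepaRG cells in serum-free induction medium; eight concentrations, half-log dilutions from 100 uM, duplicate wells, fitted upward relative to 0.5% DMSO.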
Assay [17] is described as follows: ATG_XTT_Cytotoxicity: Cytotoxicity Assessment in the Attagene TRANS-FACTORIAL HepG2 Assay (AID 2283584; active = hit-call score of the fitted dose curve at least 0.9, where 1 is the maximum;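 as to AC50: XTT signal for cell number as viability in transfected HepG2 cells; cells exposed to compound for 24 h before reading; active means loss of viability signal versus DMSO baseline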). The gist of the method: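 24 h chemical exposure of reporter-transfected HepG2; XTT signal loss vs DMSO indicates cytotoxicity.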
A short description of assay [18]: TOX21_p53_BLA_p2_viability: Viability Assessment in the Tox21 HCT-116 p53 Agonism Beta-lactamase Assay, Phase 2 (AID 2283591; active = hit-call score of the fitted dose curve at least 0.9, where 1 is the maximum;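 also: compound exposure lasted 16 h at 37 °C; actives lower the ATP signal meaning cytotoxicity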). The gist of the method:
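Cytotoxicity readout: CellTiter-Glo ATP luminescence, 30 min at room temperature, after the beta-lactamase read. Cells were HCT116 exposed 16 h at 37C to compounds pin-transferred at 217-fold dilution from DMSO stocks.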

Assay [19] deals with Cellular tumor antigen p53 (Homo sapiens) (UniProt P04637). Put plainly: TOX21_p53_BLA_p2_ratio: Tox21 HCT-116 p53 Agonism Beta-lactamase Assay, Ratio, Phase 2 (AID 2283592; active = hit-call score of the fitted dose curve at least 0.9, where 1 is the maximum). The gist of the method:
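DMSO-normalized, positive-direction endpoint derived from the 460 nm/530 nm FRET ratio in HCT116 p53 beta-lactamase reporter cells exposed 16 h at 37C and loaded with CCF4-AM for 2 h.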

Read-out in assay [20]: Nuclear factor erythroid 2-related factor 2 (Homo sapiens) (UniProt Q16236)
Put plainly: LTEA_HepaRG_NFE2L2: Life Technologies and Expression Analysis (LTEA) Assay for Nuclear factor erythroid 2-related factor 2 (NFE2L2) Transcription Factor using HepaRG (AID 2283527). Particulars: mRNA level, 48 h; actives raise or lower the signal. Put shortly: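 NFE2L2 transcript level was read by qRT-PCR (housekeeping ACTB/GAPDH/POLR2A normalisation) after 48 h chemical treatment of HepaRG in serum-free induction medium. Duplicate 8-point half-log curves, top 100 uM, 0.5% DMSO vehicle; up- or down-regulation fitted against vehicle.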

“And” between values parts separate entries of the source, which are not always exact repeats. Equal entries are not always repeated. Results filed as inconclusive are left out. Some structures have more than one record in an assay (separate samples or runs), and their calls can disagree. The source made the active and inactive calls. The calls were made as follows, unless noted: active = hit-call score of the fitted dose curve at least 0.9, where 1 is the maximum; inactive = score below 0.9.

Sequence of Cellular tumor antigen p53 (Homo sapiens) (P04637 whole entry, looked up): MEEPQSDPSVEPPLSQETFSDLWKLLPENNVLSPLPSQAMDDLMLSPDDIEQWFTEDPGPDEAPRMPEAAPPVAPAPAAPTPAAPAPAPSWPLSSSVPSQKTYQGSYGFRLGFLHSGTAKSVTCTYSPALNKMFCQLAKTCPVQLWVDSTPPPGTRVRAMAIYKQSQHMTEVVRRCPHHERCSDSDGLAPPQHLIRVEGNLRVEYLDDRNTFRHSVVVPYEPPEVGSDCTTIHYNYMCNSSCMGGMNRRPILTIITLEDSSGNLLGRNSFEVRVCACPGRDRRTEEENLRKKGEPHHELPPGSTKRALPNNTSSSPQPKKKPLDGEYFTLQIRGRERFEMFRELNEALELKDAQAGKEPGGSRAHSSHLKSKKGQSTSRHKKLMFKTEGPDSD
Sequence of Signal transducer and activator of transcription 3 (Homo sapiens) (P40763 whole entry, looked up): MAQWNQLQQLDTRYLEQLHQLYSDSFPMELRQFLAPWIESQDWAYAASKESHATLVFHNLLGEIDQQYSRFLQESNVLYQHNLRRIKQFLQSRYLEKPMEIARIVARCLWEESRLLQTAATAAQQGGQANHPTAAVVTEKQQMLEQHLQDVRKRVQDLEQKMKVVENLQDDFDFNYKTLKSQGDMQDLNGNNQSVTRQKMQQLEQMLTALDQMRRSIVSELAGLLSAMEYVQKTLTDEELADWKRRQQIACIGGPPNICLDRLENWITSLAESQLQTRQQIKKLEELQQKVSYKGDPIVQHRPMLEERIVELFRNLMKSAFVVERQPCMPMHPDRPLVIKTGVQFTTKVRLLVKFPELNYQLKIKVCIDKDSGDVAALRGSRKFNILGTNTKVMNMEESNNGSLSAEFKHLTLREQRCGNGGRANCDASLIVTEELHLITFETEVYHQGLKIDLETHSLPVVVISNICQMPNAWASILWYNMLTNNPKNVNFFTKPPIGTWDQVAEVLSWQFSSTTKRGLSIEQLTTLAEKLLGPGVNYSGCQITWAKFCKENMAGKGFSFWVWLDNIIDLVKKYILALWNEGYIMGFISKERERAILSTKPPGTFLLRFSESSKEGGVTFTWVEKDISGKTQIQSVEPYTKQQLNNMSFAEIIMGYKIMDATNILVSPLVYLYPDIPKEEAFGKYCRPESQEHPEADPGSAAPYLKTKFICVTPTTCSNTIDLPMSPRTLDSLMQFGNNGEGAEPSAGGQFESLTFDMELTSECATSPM
Sequence of Nuclear factor erythroid 2-related factor 2 (Homo sapiens) (Q16236 whole entry, looked up): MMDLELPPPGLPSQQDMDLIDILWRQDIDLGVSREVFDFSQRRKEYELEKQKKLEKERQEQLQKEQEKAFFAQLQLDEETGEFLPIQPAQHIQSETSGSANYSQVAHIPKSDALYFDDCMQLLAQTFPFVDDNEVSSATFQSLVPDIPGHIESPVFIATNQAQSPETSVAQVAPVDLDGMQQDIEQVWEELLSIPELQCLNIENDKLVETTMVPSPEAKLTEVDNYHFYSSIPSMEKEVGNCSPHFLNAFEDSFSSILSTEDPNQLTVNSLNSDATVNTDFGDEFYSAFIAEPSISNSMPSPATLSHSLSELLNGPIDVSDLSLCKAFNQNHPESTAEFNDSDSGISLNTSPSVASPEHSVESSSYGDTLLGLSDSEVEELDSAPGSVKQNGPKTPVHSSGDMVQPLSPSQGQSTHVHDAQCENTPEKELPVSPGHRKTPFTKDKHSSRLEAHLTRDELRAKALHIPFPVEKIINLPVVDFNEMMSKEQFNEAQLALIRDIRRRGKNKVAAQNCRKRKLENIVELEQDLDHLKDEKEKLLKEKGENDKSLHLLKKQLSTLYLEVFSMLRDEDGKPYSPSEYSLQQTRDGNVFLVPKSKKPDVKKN

For `OCCC(F)(F)C(F)(F)C(F)(F)C(F)(F)C(F)(F)C(F)(F)C(F)(F)C(F)(F)F`, the call in [1], in assay [2], in assay [3], in assay [4], in assay [5] and in assay [6] was inactive. In addition, the compound was called inactive in assay [7], in [8], in [9], in [10], in [11] and in [12]. Besides, the compound was called inactive in assay [13], in assay [14], in assay [15], in assay [16], in [17] and in assay [18]. Also, the outcome in assay [19] was inactive.

In the case of `OCCC(F)(F)C(F)(F)C(F)(F)C(F)(F)C(F)(F)C(F)(F)F`, the outcome in assay [1], in assay [2], in assay [20], in assay [3], in assay [4] and in assay [5] was inactive. The outcome in assay [6], in assay [7], in assay [8], in assay [9], in assay [10] and in assay [11] was inactive. Further, the call in assay [12], in assay [13], in [14], in assay [15], in [16] and in [17] was inactive.

Usually AC50 stands for the concentration at which the activity in the assay is half-maximal. `CC(C)(C)c1cc(C(C)(C)C)c(O)c(C(C)(C)C)c1`: the AC50 in assay [1] is 23.5 µM (active); in assay [11], 17.9 µM (active); in assay [13], 13.9 µM (active); in assay [14] it was 14.5 µM (active). Further, the compound was classed as inactive in assay [2], in assay [3], in assay [4], in [5], in [6] and in [7]. Moreover, the compound was called inactive in assay [8], in assay [9], in assay [10], in assay [12], in [15] and in [16]. Moreover, the compound was classed as inactive in [18] and in [19].

As for `Cc1ccc(S(=O)(=O)O)c(C)c1`, the outcome in assay [17] and in [19] was inactive.

`CCCCCCCCCCCCCC[N+](C)(C)C`: the half-maximal activity concentration (AC50) in [17] is 36.8 µM (active); in assay [18], 49.1 µM (active) and 13.3 µM (active) and 33.7 µM (active); in [19] it was 43.8 µM (active) and 11.3 µM (active). Also, the call in [17] and in assay [19] was inactive.

For `CC(C)CCCCCCOC(=O)CCCCC(=O)OCCCCCCC(C)C`, the outcome in [1], in [2], in assay [3], in assay [4], in [5] and in [6] was inactive. The call in [7], in assay [8], in assay [9], in [10], in assay [11] and in [12] was inactive. Besides, the result in assay [13], in assay [14], in assay [15], in assay [16], in assay [18] and in assay [19] was inactive.

Take `Cc1cc(C)c(O)c(C)c1`: the call in assay [1], in [2], in [3], in [4], in assay [5] and in [6] was inactive. Moreover, the compound was classed as inactive in [7], in [8], in [9], in assay [10], in assay [11] and in assay [12]. In addition, the compound was called inactive in assay [14], in [15], in [16] and in assay [19]. Also, in assay [13], the AC50 was 8.27 µM (active).

Values taken from PubChem BioAssay (EPA / NIEHS).
